Test results published in PubChem BioAssay AID2240 (Broad Institute, 2010).
The whole screen tested about 37,000 compounds, of which about 100 (0.27%) were called active. The list comes from a sample in which actives are over-represented; it also holds similar structures and randomly drawn compounds. Values without a mark were called inactive. No stated cut-off is given here; in the data, active means inhibition above about 85%; inconclusive means no clear call, values can overlap the other calls; inactive means below about 68%.

Assay: blocks MITF activity, primary screen, MITF inhibitor project, cell-based, luminescence (AID 2240);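 further: human melanocyte line stably carrying TRPM1 promoter luciferase reporter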
Settings: TRPM1 promoter luciferase, 24 h, hits give high values, concentration not given here
For `O=C(NCc1ccco1)c1cc(-c2cccnc2)nc2ccc(Cl)cc12`, the inhibition was -14.7%.
`C[C@H]1CN([C@@H](C)CO)C(=O)c2cc(NC(=O)NC3CCCCC3)ccc2O[C@@H]1CN(C)C(=O)Nc1cccc2ccccc12` showed an inhibition of 10.4%.
`COc1cc(S(=O)(=O)NCCN2CCOCC2)ccc1Br` showed an inhibition of 1.46%.
`C[C@H]1CN([C@@H](C)CO)C(=O)Cc2cc(NC(=O)C3CC3)ccc2O[C@H]1CN(C)C(=O)Nc1ccc(C(F)(F)F)cc1` showed an inhibition of -4.89%.
Molecule `C[C@H]1CN([C@@H](C)CO)C(=O)Cc2cc(NC(=O)Nc3ccccc3)ccc2O[C@H]1CN(C)S(=O)(=O)c1cn(C)cn1` has an inhibition of -4.73%.
Molecule `Cc1ccc(S(=O)(=O)N(C)C[C@H]2Oc3c(NS(=O)(=O)c4ccc(Cl)cc4)cccc3C(=O)N([C@H](C)CO)C[C@@H]2C)cc1` has an inhibition of 0.159%.
Work on `Cc1cc(C)c2c(c1)CC(C)(C)c1[nH]c(-c3ccccc3)nc1-2` yielded an inhibition of 12.3%.
Molecule `COc1ccc(S(=O)(=O)Nc2ccc3c(c2)CC(=O)N([C@@H](C)CO)C[C@@H](C)[C@@H](CN(C)C)O3)cc1` has an inhibition of -7.94%.
With `C[C@H]1CN([C@@H](C)CO)C(=O)Cc2cc(NC(=O)Nc3ccc(F)cc3)ccc2O[C@H]1CN(C)C(=O)Nc1ccc(C(F)(F)F)cc1` the inhibition was -15.8%.
Molecule `O=C(CSc1nnc(-c2ccc(Br)cc2)o1)Nc1ccc2ccccc2c1` has an inhibition of -4.41%.
With `Cc1cc(C)c(C)c(Oc2coc3cc(OCC(=O)Nc4ccccc4Cl)ccc3c2=O)c1` the inhibition was -3.54%.
Work on `CC(=O)Nc1ccc(NC(=O)CN(c2ccc(I)cc2)S(C)(=O)=O)cc1` yielded an inhibition of -73.1%.
`C[C@H](CO)N1C[C@H](C)[C@H](CN(C)C(=O)Nc2cccc3ccccc23)Oc2ccc(NS(C)(=O)=O)cc2C1=O` showed an inhibition of 4.6%.
In the case of `C[C@@H]1CN([C@H](C)CO)C(=O)c2cc(NC(=O)Nc3ccccc3)ccc2O[C@@H]1CN(C)Cc1ccc(Cl)c(Cl)c1`, the inhibition is reported as 34.3%.
`C[C@H](CO)N1C[C@H](C)[C@H](CN(C)Cc2ccc(-c3ccccc3)cc2)Oc2ccc(NS(=O)(=O)c3ccccc3)cc2C1=O` showed an inhibition of 0.813%.
With `C[C@H](CO)N1C[C@H](C)[C@H](CN(C)S(=O)(=O)c2cn(C)cn2)Oc2ccc(NS(=O)(=O)c3ccccc3)cc2C1=O` the inhibition was -1.93%.
`O=C(Nn1cnc2ccccc2c1=O)c1ccccc1` showed an inhibition of -19.3%.
Work on `Cc1cc2oc(C(=O)Nc3sc4c(c3C(=O)NCc3ccco3)CCC4)c(C)c2cc1C` yielded an inhibition of 0.363%.
`Cc1cc(C(=O)Nc2cccc3c2O[C@@H](CN(C)C(=O)Nc2ccc(F)cc2)[C@H](C)CN([C@@H](C)CO)C3=O)n(C)n1` showed an inhibition of -3.61%.
`COc1ccc(S(=O)(=O)Nc2ccc3c(c2)C(=O)N([C@@H](C)CO)C[C@@H](C)[C@@H](CN(C)S(C)(=O)=O)O3)cc1` showed an inhibition of 2.87%.
